According to ChEMBL document CHEMBL1961873, “Compounds: GSK PKIS; Assays: Nanosyn kinase panel” (2012):

What was measured:
[1] = target: Sphingosine kinase 1 (Homo sapiens) (UniProt Q9NYA1); conditions: at 1 µM;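 also: mean SPHK1 inhibition value reported from the GSK PKIS kinase panel screen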
[2] = target: T1, Sphingosine kinase 2 (Homo sapiens) (UniProt Q9NRA0); conditions: at 0.1 µM
T1 sequence (whole entry): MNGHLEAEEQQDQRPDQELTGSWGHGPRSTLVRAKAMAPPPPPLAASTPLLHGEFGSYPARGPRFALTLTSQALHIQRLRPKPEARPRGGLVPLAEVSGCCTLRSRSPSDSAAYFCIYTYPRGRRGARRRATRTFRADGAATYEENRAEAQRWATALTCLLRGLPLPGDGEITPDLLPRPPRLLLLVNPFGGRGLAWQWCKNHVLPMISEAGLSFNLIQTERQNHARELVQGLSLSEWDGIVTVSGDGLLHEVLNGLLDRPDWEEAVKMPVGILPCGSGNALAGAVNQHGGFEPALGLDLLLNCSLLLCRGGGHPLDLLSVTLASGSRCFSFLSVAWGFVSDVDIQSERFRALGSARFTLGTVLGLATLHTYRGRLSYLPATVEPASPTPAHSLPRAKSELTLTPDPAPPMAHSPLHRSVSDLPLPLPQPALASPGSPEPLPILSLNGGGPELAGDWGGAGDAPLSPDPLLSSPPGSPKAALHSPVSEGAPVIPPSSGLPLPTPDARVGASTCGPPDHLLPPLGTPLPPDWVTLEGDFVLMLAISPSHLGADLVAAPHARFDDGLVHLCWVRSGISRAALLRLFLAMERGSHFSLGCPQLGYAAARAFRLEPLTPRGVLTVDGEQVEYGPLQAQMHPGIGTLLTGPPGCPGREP

[3] = target: T1, Sphingosine kinase 2 (Homo sapiens); conditions: at 1 µM
[4] = target: Casein kinase II subunit alpha (Homo sapiens) (UniProt P68400); conditions: at 0.1 µM
[5] = target: Casein kinase II subunit alpha (Homo sapiens) (UniProt P68400); conditions: at 1 µM
[6] = target: T2, Inhibitor of nuclear factor kappa-B kinase subunit alpha (Homo sapiens) (UniProt O15111); conditions: at 0.1 µM
T2 sequence (whole entry): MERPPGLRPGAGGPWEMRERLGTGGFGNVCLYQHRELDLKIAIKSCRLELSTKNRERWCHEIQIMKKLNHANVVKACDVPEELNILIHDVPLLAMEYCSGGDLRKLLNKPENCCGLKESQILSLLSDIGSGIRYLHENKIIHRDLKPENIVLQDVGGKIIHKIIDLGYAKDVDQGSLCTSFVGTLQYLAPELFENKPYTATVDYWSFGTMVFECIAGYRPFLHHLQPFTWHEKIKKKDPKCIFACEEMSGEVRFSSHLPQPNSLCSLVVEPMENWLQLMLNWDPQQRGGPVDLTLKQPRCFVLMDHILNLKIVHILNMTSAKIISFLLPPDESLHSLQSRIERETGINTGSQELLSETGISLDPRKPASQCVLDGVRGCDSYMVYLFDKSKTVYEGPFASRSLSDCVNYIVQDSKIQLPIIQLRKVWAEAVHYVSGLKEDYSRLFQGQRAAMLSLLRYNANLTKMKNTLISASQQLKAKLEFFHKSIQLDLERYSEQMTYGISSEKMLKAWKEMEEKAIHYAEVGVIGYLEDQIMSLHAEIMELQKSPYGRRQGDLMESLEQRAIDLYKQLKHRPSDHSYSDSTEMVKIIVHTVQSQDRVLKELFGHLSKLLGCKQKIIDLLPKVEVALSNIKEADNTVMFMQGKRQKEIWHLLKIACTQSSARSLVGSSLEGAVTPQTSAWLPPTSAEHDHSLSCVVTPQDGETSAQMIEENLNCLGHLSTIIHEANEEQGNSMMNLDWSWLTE

[7] = target: T2, Inhibitor of nuclear factor kappa-B kinase subunit alpha (Homo sapiens); conditions: at 1 µM
[8] = target: T3, Inhibitor of nuclear factor kappa-B kinase subunit beta (Homo sapiens) (UniProt O14920); conditions: at 0.1 µM
T3 sequence (whole entry): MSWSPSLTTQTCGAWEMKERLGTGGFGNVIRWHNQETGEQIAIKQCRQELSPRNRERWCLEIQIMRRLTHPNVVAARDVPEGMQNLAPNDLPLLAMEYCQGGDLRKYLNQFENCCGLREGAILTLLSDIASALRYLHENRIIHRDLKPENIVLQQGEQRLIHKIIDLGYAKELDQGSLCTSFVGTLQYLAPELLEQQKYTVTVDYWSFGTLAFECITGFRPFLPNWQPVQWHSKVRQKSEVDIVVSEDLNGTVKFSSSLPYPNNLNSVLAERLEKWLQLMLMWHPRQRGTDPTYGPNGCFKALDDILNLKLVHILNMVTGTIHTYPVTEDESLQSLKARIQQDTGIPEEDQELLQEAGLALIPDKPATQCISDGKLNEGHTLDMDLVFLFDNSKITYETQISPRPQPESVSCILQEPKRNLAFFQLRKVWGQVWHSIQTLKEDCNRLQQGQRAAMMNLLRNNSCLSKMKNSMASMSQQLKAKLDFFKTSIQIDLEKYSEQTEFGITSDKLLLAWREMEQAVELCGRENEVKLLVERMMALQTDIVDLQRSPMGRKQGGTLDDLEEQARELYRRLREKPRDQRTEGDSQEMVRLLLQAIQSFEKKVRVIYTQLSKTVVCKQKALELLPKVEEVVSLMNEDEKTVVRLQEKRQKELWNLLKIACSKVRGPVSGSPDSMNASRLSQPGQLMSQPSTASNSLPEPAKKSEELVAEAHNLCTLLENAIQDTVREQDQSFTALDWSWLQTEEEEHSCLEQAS

[9] = target: T3, Inhibitor of nuclear factor kappa-B kinase subunit beta (Homo sapiens); conditions: at 1 µM
[10] = target: T4, Inhibitor of nuclear factor kappa-B kinase subunit epsilon (Homo sapiens) (UniProt Q14164); conditions: at 0.1 µM
T4 sequence (whole entry): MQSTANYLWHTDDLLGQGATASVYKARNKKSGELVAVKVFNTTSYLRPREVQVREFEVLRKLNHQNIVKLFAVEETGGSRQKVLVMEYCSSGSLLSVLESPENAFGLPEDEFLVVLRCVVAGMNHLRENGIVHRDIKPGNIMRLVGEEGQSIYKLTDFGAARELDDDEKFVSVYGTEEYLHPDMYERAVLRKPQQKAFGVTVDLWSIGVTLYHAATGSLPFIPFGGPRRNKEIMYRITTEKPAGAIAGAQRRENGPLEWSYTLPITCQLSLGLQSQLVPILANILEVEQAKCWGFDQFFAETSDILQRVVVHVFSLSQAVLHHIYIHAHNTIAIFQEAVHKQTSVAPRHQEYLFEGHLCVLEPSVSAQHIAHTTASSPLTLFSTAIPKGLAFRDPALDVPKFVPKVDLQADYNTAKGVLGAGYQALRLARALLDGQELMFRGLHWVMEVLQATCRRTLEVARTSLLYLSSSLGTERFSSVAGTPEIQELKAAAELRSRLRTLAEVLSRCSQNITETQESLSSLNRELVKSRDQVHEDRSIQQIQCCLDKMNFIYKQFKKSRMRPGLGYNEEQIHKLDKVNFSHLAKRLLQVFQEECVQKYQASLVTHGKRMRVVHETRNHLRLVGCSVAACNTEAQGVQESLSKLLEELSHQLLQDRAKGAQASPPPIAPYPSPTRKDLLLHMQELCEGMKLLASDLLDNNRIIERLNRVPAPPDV

[11] = target: T4, Inhibitor of nuclear factor kappa-B kinase subunit epsilon (Homo sapiens); conditions: at 1 µM
[12] = target: T5, Serine/threonine-protein kinase Nek1 (Homo sapiens) (UniProt Q96PY6); conditions: at 0.1 µM
T5 sequence (whole entry): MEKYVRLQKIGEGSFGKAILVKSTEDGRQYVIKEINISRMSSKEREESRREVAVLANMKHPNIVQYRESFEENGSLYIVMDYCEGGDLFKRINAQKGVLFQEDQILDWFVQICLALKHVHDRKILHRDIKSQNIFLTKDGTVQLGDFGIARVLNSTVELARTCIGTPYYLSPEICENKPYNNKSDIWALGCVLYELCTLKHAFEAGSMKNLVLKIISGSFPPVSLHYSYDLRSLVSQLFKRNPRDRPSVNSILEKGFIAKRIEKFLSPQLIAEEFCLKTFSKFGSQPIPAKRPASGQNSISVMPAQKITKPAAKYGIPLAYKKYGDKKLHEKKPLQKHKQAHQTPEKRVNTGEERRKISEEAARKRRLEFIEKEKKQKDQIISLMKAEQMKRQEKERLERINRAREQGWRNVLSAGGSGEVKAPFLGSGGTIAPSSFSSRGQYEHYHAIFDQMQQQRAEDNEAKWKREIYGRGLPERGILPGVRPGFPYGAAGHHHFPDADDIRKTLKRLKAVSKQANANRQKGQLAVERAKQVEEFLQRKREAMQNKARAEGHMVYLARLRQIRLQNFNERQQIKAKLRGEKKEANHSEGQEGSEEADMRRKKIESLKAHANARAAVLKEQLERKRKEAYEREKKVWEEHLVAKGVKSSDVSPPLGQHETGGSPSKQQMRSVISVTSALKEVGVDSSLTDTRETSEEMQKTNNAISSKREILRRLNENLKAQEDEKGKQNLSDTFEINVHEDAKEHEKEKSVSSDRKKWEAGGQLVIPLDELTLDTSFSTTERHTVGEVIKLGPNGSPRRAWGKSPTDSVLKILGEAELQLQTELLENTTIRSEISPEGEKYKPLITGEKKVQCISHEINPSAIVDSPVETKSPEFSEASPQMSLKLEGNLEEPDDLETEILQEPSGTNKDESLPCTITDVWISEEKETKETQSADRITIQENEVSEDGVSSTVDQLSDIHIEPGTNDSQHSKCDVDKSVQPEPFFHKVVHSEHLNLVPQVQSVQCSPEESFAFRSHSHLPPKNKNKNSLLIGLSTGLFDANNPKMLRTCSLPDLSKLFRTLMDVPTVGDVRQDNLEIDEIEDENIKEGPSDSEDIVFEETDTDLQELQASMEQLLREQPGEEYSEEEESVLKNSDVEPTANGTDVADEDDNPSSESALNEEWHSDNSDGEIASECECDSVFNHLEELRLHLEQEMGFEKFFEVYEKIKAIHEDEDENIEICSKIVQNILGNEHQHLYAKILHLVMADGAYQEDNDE

[13] = target: T5, Serine/threonine-protein kinase Nek1 (Homo sapiens); conditions: at 1 µM
[14] = target: T6, Serine/threonine-protein kinase Nek2 (Homo sapiens) (UniProt P51955); conditions: at 0.1 µM
T6 sequence (whole entry): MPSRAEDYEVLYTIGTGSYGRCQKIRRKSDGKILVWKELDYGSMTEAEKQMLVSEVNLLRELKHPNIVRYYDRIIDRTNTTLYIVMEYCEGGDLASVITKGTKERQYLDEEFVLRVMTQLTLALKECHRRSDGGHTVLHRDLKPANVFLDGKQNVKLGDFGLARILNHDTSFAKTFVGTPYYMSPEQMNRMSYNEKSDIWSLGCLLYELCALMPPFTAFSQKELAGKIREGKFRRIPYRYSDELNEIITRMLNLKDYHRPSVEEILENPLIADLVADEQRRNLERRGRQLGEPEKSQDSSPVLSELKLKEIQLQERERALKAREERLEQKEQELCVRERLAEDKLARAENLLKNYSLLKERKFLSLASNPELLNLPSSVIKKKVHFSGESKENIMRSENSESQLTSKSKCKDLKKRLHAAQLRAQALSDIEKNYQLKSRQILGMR

[15] = target: T6, Serine/threonine-protein kinase Nek2 (Homo sapiens); conditions: at 1 µM
[16] = target: Serine/threonine-protein kinase Nek6 (Homo sapiens) (UniProt Q9HC98); conditions: at 0.1 µM
[17] = target: Serine/threonine-protein kinase Nek6 (Homo sapiens) (UniProt Q9HC98); conditions: at 1 µM
[18] = target: Serine/threonine-protein kinase Nek7 (Homo sapiens) (UniProt Q8TDX7); conditions: at 0.1 µM
[19] = target: Serine/threonine-protein kinase Nek7 (Homo sapiens) (UniProt Q8TDX7); conditions: at 1 µM
[20] = target: T7, Serine/threonine-protein kinase Nek9 (Homo sapiens) (UniProt Q8TD19); conditions: at 0.1 µM;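 also: reported value is the mean percent inhibition of NEK9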
T7 sequence (whole entry): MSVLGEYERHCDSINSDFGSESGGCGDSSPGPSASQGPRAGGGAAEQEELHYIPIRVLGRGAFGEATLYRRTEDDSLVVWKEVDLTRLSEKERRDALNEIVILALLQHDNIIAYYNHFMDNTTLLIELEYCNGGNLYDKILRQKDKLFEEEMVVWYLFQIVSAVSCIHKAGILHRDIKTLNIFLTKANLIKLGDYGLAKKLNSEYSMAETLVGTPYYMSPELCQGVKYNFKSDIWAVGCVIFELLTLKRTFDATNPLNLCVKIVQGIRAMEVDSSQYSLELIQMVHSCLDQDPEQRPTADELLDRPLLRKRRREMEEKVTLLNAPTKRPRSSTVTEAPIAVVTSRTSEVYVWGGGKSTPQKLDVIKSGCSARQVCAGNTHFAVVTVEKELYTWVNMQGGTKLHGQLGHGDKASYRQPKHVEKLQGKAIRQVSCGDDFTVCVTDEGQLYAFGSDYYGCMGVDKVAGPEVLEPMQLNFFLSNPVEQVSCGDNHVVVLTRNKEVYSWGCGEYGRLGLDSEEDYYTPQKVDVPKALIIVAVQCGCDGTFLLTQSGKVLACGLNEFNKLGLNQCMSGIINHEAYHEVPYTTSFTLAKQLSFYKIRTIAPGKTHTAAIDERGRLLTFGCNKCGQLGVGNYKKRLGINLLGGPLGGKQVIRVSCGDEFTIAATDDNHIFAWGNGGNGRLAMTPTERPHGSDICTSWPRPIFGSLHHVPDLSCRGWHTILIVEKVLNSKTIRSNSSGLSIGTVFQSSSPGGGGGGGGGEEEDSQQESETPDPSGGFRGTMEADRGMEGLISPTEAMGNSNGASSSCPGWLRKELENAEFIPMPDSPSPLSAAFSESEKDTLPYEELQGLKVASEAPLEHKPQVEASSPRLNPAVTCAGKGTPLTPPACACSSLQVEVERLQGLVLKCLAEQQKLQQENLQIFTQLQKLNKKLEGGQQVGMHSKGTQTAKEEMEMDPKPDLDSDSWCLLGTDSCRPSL

Serine/threonine-protein kinase Nek6 (Homo sapiens), sequence (Q9HC98 whole entry): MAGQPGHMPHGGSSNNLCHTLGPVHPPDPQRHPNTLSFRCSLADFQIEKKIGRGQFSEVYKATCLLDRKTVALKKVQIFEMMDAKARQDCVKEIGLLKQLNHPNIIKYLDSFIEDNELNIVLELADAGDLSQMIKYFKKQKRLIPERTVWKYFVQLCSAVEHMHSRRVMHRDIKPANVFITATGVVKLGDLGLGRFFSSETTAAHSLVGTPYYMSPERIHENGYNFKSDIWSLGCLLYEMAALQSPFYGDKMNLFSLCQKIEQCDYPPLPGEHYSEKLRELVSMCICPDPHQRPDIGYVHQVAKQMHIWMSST
Casein kinase II subunit alpha (Homo sapiens), sequence (P68400 whole entry, looked up): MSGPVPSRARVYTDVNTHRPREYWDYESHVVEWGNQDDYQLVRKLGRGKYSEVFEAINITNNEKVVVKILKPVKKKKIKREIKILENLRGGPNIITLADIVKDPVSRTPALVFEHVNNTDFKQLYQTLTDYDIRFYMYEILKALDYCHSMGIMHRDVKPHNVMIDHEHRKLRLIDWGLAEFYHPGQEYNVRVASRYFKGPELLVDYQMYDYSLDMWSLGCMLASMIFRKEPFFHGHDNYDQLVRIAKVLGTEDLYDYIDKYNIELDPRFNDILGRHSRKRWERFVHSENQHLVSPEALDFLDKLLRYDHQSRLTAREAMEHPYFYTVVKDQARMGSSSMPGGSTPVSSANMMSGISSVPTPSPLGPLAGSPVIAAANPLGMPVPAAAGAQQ
Serine/threonine-protein kinase Nek7 (Homo sapiens), sequence (Q8TDX7 whole entry, looked up): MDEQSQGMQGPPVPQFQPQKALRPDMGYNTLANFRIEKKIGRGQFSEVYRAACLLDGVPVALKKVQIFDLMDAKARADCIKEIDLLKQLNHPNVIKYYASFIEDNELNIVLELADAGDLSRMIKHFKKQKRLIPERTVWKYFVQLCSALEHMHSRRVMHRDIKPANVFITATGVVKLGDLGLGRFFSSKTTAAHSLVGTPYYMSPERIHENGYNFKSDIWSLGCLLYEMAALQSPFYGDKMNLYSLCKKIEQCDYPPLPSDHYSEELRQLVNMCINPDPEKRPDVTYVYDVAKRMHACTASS
Sphingosine kinase 1 (Homo sapiens), sequence (Q9NYA1 whole entry): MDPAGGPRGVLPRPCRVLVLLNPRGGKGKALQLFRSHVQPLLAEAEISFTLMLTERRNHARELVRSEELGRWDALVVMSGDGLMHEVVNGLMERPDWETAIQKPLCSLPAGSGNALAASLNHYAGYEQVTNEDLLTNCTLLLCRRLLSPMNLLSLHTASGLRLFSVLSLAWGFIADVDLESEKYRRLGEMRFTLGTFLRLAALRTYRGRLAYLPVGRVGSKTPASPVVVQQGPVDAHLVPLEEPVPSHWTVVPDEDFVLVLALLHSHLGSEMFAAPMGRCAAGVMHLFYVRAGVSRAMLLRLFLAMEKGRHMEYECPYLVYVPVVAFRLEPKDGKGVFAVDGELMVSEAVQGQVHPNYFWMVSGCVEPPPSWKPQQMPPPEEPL

Row | SMILES | inhibition [1] | inhibition [2] | inhibition [3] | inhibition [4] | inhibition [5] | inhibition [6] | inhibition [7] | inhibition [8] | inhibition [9] | inhibition [10] | inhibition [11] | inhibition [12] | inhibition [13] | inhibition [14] | inhibition [15] | inhibition [16] | inhibition [17] | inhibition [18] | inhibition [19] | inhibition [20]
1 | CC1=C(C(=O)Nc2ccc3[nH]ncc3c2)C(c2ccc3ccccc3c2)CC(=O)N1 (centres undefined) | 0% | 0.52% | 0.65% | 3.48% | 6.51% | -1.96% | 1.55% | 1.45% | 0.58% | 3.14% | 3.81% | 1.66% | 2.46% | 2.88% | 2.9% | -0.05% | 2.48% | 0.42% | 1.79% | 3.14%
2 | Cn1cc(C=C2C(=O)Nc3cccnc32)c2ccccc21 | 8.29% | -4.3% | -0.04% | 1.08% | 6.39% | 5.69% | -0.33% | 2.27% | 1.05% | 3.13% |  | 2.09% | 1.05% | 2.65% | 2.9% | 3.82% | -1.86% | 3.8% | 4.49% | 2.88%
